In publication PMC7862700, “An all-to-all approach to the identification of sequence-specific readers for epigenetic DNA modifications on cytosine” one finds binding signal data, which are given here for one sequence.

Holding throughout (assay): DAPPL (digital affinity profiling via proximity ligation, sequencing); 10 mM Tris-HCl pH 7.5, 50 mM NaCl, 1 mM DTT, 4% glycerol, room temperature, 30 min; GST-TFs on glutathione beads, 16-mer random dsDNA library, 0.1% formaldehyde crosslink after washing; high values mean tight binding
Common to all, as to settings: protein: recombinant; tags: N-terminal GST; dsDNA, one strand shown

For test [1], the target named is T1, ELK1 (Homo sapiens, UniProt P19419 1-428).
T1 sequence: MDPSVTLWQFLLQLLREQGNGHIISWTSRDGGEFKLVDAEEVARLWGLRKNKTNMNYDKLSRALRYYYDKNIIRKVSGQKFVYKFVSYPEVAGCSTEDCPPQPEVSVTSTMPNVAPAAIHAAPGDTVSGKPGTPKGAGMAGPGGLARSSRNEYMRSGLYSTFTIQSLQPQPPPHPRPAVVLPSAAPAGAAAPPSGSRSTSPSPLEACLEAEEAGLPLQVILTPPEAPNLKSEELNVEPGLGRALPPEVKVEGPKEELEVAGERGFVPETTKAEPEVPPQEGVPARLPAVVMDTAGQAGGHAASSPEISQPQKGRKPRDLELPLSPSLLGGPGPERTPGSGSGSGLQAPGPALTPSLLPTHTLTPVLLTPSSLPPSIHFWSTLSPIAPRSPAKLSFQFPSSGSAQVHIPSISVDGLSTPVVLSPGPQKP
In outline:
(§1)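 GST fusions of human transcription factors were expressed in yeast and captured with glutathione beads. Once given DNA barcodes and pooled alongside a tag-only sample, they were incubated for 30 min at room temperature with 200 nmole of a random double-stranded 16-mer DNA library in Tris/NaCl/DTT/glycerol buffer, then washed, crosslinked (0.1% formaldehyde), proximity-ligated, PCR-amplified and sequenced on an Illumina NextSeq500. The binding signal of each hexamer is its read frequency for a factor divided by its frequency for the tag-only sample.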

The target of test [2] is T2, GABPA (Homo sapiens, UniProt Q06546 1-454).
T2 sequence: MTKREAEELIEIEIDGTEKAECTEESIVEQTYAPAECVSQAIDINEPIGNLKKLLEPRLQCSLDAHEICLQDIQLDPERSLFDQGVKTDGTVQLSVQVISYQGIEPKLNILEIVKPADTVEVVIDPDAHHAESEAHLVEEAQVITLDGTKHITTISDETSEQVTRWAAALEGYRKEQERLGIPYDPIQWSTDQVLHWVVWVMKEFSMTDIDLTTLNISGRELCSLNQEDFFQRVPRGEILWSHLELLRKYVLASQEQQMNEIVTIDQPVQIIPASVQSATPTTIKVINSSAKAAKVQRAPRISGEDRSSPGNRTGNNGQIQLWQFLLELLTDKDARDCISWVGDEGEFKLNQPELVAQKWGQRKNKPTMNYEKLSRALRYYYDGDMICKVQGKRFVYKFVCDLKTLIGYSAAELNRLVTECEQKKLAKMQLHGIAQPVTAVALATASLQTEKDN
A digest of the protocol: as §1

Test [3] deals with T3, ERG (Homo sapiens, UniProt P11308 1-479).
T3 sequence: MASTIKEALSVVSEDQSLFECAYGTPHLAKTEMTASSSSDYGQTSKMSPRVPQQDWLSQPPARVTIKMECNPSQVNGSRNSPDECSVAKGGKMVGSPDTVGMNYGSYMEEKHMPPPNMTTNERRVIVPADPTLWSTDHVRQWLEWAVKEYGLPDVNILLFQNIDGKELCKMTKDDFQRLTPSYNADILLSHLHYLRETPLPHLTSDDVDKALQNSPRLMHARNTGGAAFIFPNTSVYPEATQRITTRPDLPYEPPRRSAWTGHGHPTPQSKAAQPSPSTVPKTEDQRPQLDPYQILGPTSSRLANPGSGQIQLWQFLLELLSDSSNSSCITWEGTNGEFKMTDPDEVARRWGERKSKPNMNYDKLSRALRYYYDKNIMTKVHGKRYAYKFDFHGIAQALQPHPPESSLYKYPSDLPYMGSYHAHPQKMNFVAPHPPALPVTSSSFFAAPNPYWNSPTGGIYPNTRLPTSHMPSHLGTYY
In outline:
as §1

In test [4] the target is ELF1 (Homo sapiens, UniProt P32519 1-619). A digest of the protocol: as §1
Chain of ELF1 (P32519 whole entry): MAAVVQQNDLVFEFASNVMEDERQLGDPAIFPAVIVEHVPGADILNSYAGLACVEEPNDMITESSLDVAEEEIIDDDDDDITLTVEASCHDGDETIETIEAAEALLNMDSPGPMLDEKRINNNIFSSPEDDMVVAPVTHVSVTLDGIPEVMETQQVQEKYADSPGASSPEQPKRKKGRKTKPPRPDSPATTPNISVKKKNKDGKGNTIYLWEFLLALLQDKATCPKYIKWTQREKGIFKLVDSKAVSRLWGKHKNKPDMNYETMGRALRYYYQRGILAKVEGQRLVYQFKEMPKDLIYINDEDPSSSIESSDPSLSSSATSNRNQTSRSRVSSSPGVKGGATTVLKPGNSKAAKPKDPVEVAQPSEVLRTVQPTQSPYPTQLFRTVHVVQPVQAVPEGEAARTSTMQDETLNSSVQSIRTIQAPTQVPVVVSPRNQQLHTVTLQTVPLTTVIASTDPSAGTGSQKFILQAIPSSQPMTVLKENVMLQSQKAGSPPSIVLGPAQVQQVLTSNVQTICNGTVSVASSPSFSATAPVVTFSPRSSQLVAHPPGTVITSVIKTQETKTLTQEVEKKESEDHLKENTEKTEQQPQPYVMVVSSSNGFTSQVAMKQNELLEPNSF
For test [5], the target named is ETV5 (Homo sapiens, UniProt P41161 1-510). In outline: as §1
Chain of ETV5 (P41161 whole entry): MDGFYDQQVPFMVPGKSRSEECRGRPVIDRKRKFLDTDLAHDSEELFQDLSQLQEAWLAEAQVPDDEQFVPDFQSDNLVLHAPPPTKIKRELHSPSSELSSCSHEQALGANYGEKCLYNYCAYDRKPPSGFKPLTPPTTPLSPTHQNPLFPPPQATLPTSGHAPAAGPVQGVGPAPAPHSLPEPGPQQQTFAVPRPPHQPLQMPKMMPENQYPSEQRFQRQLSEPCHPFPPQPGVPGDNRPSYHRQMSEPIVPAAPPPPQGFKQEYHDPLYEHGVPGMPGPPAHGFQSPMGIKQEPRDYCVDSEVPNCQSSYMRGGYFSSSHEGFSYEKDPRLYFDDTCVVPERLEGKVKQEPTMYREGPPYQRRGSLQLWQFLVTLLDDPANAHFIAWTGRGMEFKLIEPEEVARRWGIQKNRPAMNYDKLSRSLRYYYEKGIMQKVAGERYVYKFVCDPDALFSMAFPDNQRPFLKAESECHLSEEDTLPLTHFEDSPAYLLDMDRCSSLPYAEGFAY
Test [6] deals with T4, ELK4 (Homo sapiens, UniProt P28324-2 1-405).
T4 sequence: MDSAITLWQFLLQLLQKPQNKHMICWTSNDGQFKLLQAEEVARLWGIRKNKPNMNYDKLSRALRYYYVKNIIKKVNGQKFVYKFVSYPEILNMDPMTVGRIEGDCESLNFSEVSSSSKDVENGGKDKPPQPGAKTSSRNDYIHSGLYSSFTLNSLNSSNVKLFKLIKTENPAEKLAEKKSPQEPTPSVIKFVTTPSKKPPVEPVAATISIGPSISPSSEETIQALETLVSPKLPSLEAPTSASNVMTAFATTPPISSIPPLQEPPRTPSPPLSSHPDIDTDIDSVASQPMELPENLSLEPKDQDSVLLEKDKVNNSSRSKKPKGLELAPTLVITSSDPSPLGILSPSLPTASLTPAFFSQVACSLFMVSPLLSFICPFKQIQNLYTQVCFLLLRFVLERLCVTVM
In outline:
as §1

In test [7] the target is T5, ETV2 (Homo sapiens, UniProt O00321 1-342).
T5 sequence: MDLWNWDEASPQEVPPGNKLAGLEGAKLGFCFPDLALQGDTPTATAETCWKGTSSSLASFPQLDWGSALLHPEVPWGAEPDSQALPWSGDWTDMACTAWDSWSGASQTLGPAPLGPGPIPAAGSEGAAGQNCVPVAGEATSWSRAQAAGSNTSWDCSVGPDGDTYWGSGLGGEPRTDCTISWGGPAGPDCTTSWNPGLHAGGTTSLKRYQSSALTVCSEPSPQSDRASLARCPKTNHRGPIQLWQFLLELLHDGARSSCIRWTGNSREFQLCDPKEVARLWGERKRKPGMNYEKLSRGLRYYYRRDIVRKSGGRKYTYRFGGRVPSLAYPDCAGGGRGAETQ
A digest of the protocol:
as §1

In test [8] the target is T6, ERF (Homo sapiens, UniProt P50548 1-548).
T6 sequence: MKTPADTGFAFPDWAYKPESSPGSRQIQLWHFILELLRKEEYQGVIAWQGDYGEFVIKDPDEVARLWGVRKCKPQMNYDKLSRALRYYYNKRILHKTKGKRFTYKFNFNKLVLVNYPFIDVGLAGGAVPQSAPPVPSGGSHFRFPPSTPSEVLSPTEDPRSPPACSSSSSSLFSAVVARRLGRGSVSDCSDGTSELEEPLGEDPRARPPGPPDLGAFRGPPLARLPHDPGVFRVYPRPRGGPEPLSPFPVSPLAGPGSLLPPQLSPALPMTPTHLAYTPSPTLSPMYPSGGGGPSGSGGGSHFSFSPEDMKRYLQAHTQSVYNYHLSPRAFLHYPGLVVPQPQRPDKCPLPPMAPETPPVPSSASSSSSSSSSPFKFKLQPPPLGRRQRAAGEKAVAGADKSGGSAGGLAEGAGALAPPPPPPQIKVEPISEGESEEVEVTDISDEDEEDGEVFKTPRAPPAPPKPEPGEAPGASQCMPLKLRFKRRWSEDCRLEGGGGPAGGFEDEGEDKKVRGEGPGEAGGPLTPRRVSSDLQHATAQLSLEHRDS
In outline:
as §1

Test [9] addresses T7, ETV3L (Homo sapiens, UniProt Q6ZN32 1-361).
T7 sequence: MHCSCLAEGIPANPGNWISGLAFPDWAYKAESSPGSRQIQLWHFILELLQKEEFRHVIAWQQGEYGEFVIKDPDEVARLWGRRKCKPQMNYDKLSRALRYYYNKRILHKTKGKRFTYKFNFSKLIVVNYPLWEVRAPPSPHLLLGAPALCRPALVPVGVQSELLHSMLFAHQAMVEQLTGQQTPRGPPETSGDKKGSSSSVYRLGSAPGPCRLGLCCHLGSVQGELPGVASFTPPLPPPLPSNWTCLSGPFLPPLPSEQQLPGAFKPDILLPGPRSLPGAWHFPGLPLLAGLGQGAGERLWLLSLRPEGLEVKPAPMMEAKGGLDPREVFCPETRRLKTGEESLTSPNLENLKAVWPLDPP
A digest of the protocol: as §1

In test [10] the target is T8, SPDEF (Homo sapiens, UniProt O95238 1-335).
T8 sequence: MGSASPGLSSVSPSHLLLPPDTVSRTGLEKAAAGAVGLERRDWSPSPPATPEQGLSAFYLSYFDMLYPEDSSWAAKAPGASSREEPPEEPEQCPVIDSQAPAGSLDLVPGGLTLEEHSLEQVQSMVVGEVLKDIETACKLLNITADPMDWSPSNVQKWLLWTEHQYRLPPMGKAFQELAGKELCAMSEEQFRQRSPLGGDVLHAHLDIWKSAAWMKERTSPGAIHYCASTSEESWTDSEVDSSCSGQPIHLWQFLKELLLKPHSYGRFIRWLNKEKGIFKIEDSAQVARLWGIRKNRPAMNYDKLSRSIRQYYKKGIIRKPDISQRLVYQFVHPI
In outline:
as §1

In test [11] the target is T9, ETV7 (Homo sapiens, UniProt Q9Y603 1-341).
T9 sequence: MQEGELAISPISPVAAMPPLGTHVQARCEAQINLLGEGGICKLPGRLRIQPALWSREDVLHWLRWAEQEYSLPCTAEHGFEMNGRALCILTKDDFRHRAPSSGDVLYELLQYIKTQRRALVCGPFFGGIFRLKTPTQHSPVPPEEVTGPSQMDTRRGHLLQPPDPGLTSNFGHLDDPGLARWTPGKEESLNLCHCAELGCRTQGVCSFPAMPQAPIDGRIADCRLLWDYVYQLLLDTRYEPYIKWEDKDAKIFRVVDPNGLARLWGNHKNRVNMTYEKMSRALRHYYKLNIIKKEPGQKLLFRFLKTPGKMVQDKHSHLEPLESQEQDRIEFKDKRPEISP
In outline:
as §1

The target in test [12] is T10, ETV3 (Homo sapiens, UniProt P41162-2 1-143).
T10 sequence: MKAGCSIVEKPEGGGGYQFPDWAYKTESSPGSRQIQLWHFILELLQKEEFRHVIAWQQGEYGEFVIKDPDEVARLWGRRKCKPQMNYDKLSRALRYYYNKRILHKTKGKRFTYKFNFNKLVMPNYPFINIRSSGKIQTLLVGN
In outline:
as §1

Test [13] has as its target ETV6 (Homo sapiens, UniProt P41212 1-452). A digest of the protocol: as §1

Chain of ETV6 (P41212 whole entry): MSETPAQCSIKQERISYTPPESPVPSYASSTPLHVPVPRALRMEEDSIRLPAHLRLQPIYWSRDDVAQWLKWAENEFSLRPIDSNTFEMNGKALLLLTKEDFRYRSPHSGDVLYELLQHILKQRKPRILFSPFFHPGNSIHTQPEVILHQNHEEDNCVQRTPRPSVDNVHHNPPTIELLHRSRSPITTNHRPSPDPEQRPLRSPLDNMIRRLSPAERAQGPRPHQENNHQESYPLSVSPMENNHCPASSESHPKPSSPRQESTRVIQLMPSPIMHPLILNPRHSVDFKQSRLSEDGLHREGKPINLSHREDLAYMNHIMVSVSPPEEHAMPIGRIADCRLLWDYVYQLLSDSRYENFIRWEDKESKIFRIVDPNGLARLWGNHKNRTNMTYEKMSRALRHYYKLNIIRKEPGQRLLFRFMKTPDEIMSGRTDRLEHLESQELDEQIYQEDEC

Regarding CGTTGT, the binding signal in [1] was 1.09 fold enrichment (6-mer frequency, TF over GST control); in [2] it was 1 fold enrichment (6-mer frequency, TF over GST control); in test [3], 1.02 fold enrichment (6-mer frequency, TF over GST control); in [4], 1.04 fold enrichment (6-mer frequency, TF over GST control); in test [5], 1.01 fold enrichment (6-mer frequency, TF over GST control); in test [6], 1.14 fold enrichment (6-mer frequency, TF over GST control). In addition, the binding signal in test [7] is 1.13 fold enrichment (6-mer frequency, TF over GST control); in test [8], 1.03 fold enrichment (6-mer frequency, TF over GST control); in [9], 1.18 fold enrichment (6-mer frequency, TF over GST control); in [10], 1.05 fold enrichment (6-mer frequency, TF over GST control); in test [11] it was 1.1 fold enrichment (6-mer frequency, TF over GST control); in test [12] it was 1.07 fold enrichment (6-mer frequency, TF over GST control). For the same sequence, the binding signal in test [13] is 1 fold enrichment (6-mer frequency, TF over GST control).
